An excerpt weighted towards active compounds, which were near 12% of everything screened.
Lassa entry inh = inhibitors of Lassa virus binding or cell entry | Lassa virus pseudotype entry inhibition, cell reporter | 1.2% of 300,000 active | Potency, µM (top dose mostly 37.9 µM), for the others: at the highest dose activity change, negative = inhibition, hits mostly inhibitors | AID 540256; calls by dose curve; tested in HEK293 cells; further: potency means the concentration at half of the fitted maximal effect; on the % scale 0 is the no-effect control and ±100 the full control effect; nearly all actives have a fitted effect of over 50% in size
CHX counter = counter-screen hit for Shiga toxin inhibitors, cycloheximide. cell reporter, cycloheximide protein synthesis inhibition counterscreen. max response, %. 12% of 300,000 active. AID 2314; in the data active means max response mostly above about 13%, no sharp cut-off; inactive means mostly below about 14%; further: read at 38.3 µM for the half of the compounds with a filed dose; 0% is about no effect
Marburg entry inh = Marburg virus entry inhibition; Marburg virus pseudotyped entry inhibition, cell reporter; Potency, µM (series often up to 37.8 µM), inactives show top-dose activity change, negative = inhibition, actives largely listed as inhibitors; 1.8% of 300,000 active; AID 540276; calls by dose curve; tested in HEK293 cells; further: potency means the concentration at half of the fitted maximal effect; on the % scale 0 is the no-effect control and ±100 the full control effect
Shiga inhibitor = Shiga toxin inhibition | Vero cells, Shiga toxin protein synthesis inhibition reporter | inhibition, % at 38.7 µM | 9.2% of 290,000 active; in the data active means inhibition mostly above about 28%, no sharp cut-off; inactive means mostly below about 43%; further: 0% is about no effect
Numbers without * were called inactive; [ ] = another dose, or the depositor's remark.

Results for O=C(Nc1ccc2c(c1)OCO2)Nc1ccccn1 ?
CHX counter: 54.8*; Shiga inhibitor: 99.2*

Results for Cc1ccc(-n2c(SCC(=O)NC3CCS(=O)(=O)C3)nc3ccccc3c2=O)cc1C (configuration not stated) ?
Lassa entry inh: -29.3%; Marburg entry inh: -23.6%

Results for Cn1cc(CCNC(=O)CCc2nnc(CCCCc3ccccc3)o2)cn1 ?
Lassa entry inh: 15.2%; CHX counter: 0.9; Marburg entry inh: -5.5%[46.1 µM]; Shiga inhibitor: 11.8

How did CCCC(=O)Nc1ccc(NCc2ccc(C)s2)cc1 do in these assays?
CHX counter: active; Shiga inhibitor: 29.3

What do the screens show for `O=C(c1cccc(Cl)c1)c1nn(-c2ccccc2)c(=O)cc1C(F)(F)F`?
Lassa entry inh: 10.5%; CHX counter: -2.1; Marburg entry inh: 9.1%; Shiga inhibitor: 19.7

Results for Cc1[nH]c2ccccc2c1C(=O)C(=O)Nc1ccc2c(c1)OCO2 ?
CHX counter: 28.5*; Shiga inhibitor: 47.5*

Results for CC(=O)Nc1ccc(S(=O)(=O)Nc2cc(-c3cn4ccccc4n3)ccc2C)cc1 ?
Lassa entry inh: inconclusive; Marburg entry inh: 3.9%[46.1 µM]

What do the screens show for `COc1ccc(OC)c(NC(=O)COC(=O)CCCN=C2NS(=O)(=O)c3ccccc32)c1`?
Lassa entry inh: 26.7%[46.1 µM]; Marburg entry inh: inconclusive

What do the screens show for `COc1ccc(NC(=O)Cc2c(F)cccc2Cl)cc1`?
CHX counter: 30.8*; Shiga inhibitor: 61.8*

What do the screens show for `O=C(CCCc1ccccc1)Nc1cccc(C(=O)O)c1`?
Lassa entry inh: inconclusive; CHX counter: 59.8*; Marburg entry inh: 2.51µM*; Shiga inhibitor: 122.3*

What do the screens show for `Cc1nn(-c2ccc3ccccc3c2)c(=O)c2ccccc12`?
CHX counter: 51.0*; Shiga inhibitor: 114.9*

Results for COC(=O)c1sc(SC)nc1N ?
Lassa entry inh: 12.5%; CHX counter: 10.8; Marburg entry inh: 0.9%[46.1 µM]; Shiga inhibitor: 33.6

How did CCc1nc(CN2CCCC(C(=O)c3ccc4c5c(cccc35)CC4)C2)c(C)[nH]1 (configuration not stated) do in these assays?
Lassa entry inh: -29.4%; CHX counter: 0.5; Marburg entry inh: inconclusive; Shiga inhibitor: -9.1

What do the screens show for `O=C(O)CCC(=O)Nc1ccc(-n2ccc(C(F)(F)F)n2)cc1`?
Lassa entry inh: 0.8%[46.1 µM]; CHX counter: 24.7*; Marburg entry inh: 17.7%[46.1 µM]; Shiga inhibitor: 42.0*

How did COc1ccc(OCC(=O)c2c[nH]c3ccccc23)cc1 do in these assays?
CHX counter: 45.1*; Marburg entry inh: -1.1%[46.1 µM]; Shiga inhibitor: 53.7*

How did NC(=O)c1ccccc1NC(=O)Nc1cccc2ccccc12 do in these assays?
Lassa entry inh: -12.1%; CHX counter: 36.0*; Marburg entry inh: inconclusive; Shiga inhibitor: 14.5

How did COC(=O)Cc1ccc(NC(=S)NCC(C)C)cc1 do in these assays?
Lassa entry inh: 11.8%; CHX counter: 16.2*; Marburg entry inh: 25.5%; Shiga inhibitor: 11.0

Results for O=C(NCCCCc1ccccc1)c1cccc([N+](=O)[O-])c1 ?
CHX counter: -2.8; Shiga inhibitor: -7.6

How did Cn1c2c(c(=O)n(C)c1=O)C(C(F)(F)F)(C(F)(F)F)N=C(c1ccc(Cl)cc1)N2 do in these assays?
Lassa entry inh: 2.82µM*; CHX counter: 6.3; Marburg entry inh: 1µM*; Shiga inhibitor: -13.6

What do the screens show for `COc1ccc(/C=C2/C(=O)N=C(N)N2C)cc1OC`?
Lassa entry inh: inconclusive; CHX counter: 1.0; Marburg entry inh: 3.6%; Shiga inhibitor: 10.9

What do the screens show for `CCN(CC)CCN(C(=O)c1ccc(C(=O)c2ccccc2)cc1)c1nc2cc3c(cc2s1)OCO3`?
Lassa entry inh: 20.6%[46.1 µM]; CHX counter: 3.5; Marburg entry inh: -12.9%[46.1 µM]; Shiga inhibitor: 9.5

How did CCCCNC1C(CC)C(CCC)C(C#N)(C#N)C1(C#N)C#N (configuration not stated) do in these assays?
Lassa entry inh: inconclusive; CHX counter: 10.3; Marburg entry inh: inconclusive; Shiga inhibitor: 16.5

How did CC(C)(C)C(=O)Cn1nnc(-c2ccc(C(F)(F)F)cc2)n1 do in these assays?
CHX counter: 6.8; Shiga inhibitor: 1.7

How did CCn1c(=O)n(-c2ccc(Cl)cc2)c(=O)c2c3c(sc21)COC(C)(C)C3 do in these assays?
Lassa entry inh: 8.8%; CHX counter: -0.6; Marburg entry inh: 13.7%; Shiga inhibitor: -11.6

What do the screens show for `O=C(c1ccc(Cl)c(Cl)c1)c1cnc(Nc2ccccc2)s1`?
Lassa entry inh: inconclusive; CHX counter: 10.7; Marburg entry inh: -7.5%; Shiga inhibitor: -3.6

Results for NCCc1nc2ccccc2s1 ?
Lassa entry inh: 8.7%[46.1 µM]; CHX counter: 4.6; Marburg entry inh: 18.5%[46.1 µM]; Shiga inhibitor: -4.8

Screens: PubChem BioAssay, National Center for Advancing Translational Sciences (NCATS)
